Data on seven compounds can be found in the supplement of paper PMC8975748.

The subject of assay [1] is Saccharomyces cerevisiae BY4741 SeMeCo community. The assay is described as follows: mean cell size (pixel area) (pixels); higher = larger cells. The following applies: 10 µM; 24 h; SM minimal medium. In outline: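 Yeast cells were fixed with paraformaldehyde, imaged by automated confocal microscopy and analysed in Harmony to obtain mean cell pixel area per well. They came from a four-plasmid fluorescent Saccharomyces cerevisiae BY4741 community, each plasmid complementing one auxotrophy and carrying a fluorescent marker. Before imaging, 70 µl of culture at OD600 = 0.3 was incubated for 24 h in SM medium in 384-well plates predosed acoustically with drug (final 10 µM). Values are means of 3 replicates. Same SeMeCo high-content imaging drug screen: Selleck FDA-approved drugs at 10 µM, 24 h in SM medium, 384-well plates, 3 replicates.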

Assay [2] shares this test system. The assay is described as follows: z-score of prototroph abundance vs DMSO median; higher = larger share of this subpopulation than in DMSO controls. The settings on record: 10 µM; 24 h; SM minimal medium; subpopulation (auxotrophy): Prototroph. Put shortly:
(§1)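 A community of Saccharomyces cerevisiae BY4741 was built from four plasmids that each restored one auxotrophy and encoded a distinct fluorescent protein. Pre-grown overnight to OD600 1.0 and diluted to 0.3, it was dispensed at 70 µl into 384-well plates acoustically predosed with library drugs for a final 10 µM, and grown 24 h in minimal SM medium. Cells were then paraformaldehyde-fixed and imaged by automated confocal microscopy. Thresholds and autofluorescence correction came from single-auxotroph fluorescent strains, and each subpopulation's abundance was scored as a z-score relative to the vehicle-well median.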

Assay [3] has the same test system. The assay is described as follows: z-score of subpopulation abundance vs DMSO median, subpopulation auxotrophic for L; higher = larger share of this subpopulation than in DMSO controls. The following applies: 10 µM; 24 h; SM minimal medium; subpopulation (auxotrophy): L. Put shortly:
as §1

The test system is the same in assay [4]. The assay is described as follows: z-score of subpopulation abundance vs DMSO median, subpopulation auxotrophic for U; higher = larger share of this subpopulation than in DMSO controls. The settings on record: 10 µM; 24 h; SM minimal medium; subpopulation (auxotrophy): U. In outline: as §1
The test system is the same in assay [5]. The assay is described as follows: z-score of subpopulation abundance vs DMSO median, subpopulation auxotrophic for LU; higher = larger share of this subpopulation than in DMSO controls. The settings on record: 10 µM; 24 h; SM minimal medium; subpopulation (auxotrophy): LU. Put shortly: as §1
For assay [6] the test system is unchanged. The assay is described as follows: z-score of subpopulation abundance vs DMSO median, subpopulation auxotrophic for LM; higher = larger share of this subpopulation than in DMSO controls. The settings on record: 10 µM; 24 h; SM minimal medium; subpopulation (auxotrophy): LM. Put shortly: as §1
Assay [7] shares this test system. The assay is described as follows: z-score of subpopulation abundance vs DMSO median, subpopulation auxotrophic for HM; higher = larger share of this subpopulation than in DMSO controls. The settings on record: 10 µM; 24 h; SM minimal medium; subpopulation (auxotrophy): HM. In outline: as §1
Assay [8] has the same test system. The assay is described as follows: z-score of subpopulation abundance vs DMSO median, subpopulation auxotrophic for HU; higher = larger share of this subpopulation than in DMSO controls. The settings on record: 10 µM; 24 h; SM minimal medium; subpopulation (auxotrophy): HU. In outline: as §1
For assay [9] the test system is unchanged. The assay is described as follows: z-score of subpopulation abundance vs DMSO median, subpopulation auxotrophic for UM; higher = larger share of this subpopulation than in DMSO controls. The settings on record: 10 µM; 24 h; SM minimal medium; subpopulation (auxotrophy): UM. In outline: as §1
Assay [10] has the same test system. The assay is described as follows: z-score of subpopulation abundance vs DMSO median, subpopulation auxotrophic for HL; higher = larger share of this subpopulation than in DMSO controls. The following applies: 10 µM; 24 h; SM minimal medium; subpopulation (auxotrophy): HL. In outline: as §1
Assay [11] has the same test system. The assay is described as follows: z-score of subpopulation abundance vs DMSO median, subpopulation auxotrophic for HLU; higher = larger share of this subpopulation than in DMSO controls. The settings on record: 10 µM; 24 h; SM minimal medium; subpopulation (auxotrophy): HLU. Put shortly: as §1
For assay [12] the test system is unchanged. The assay is described as follows: z-score of subpopulation abundance vs DMSO median, subpopulation auxotrophic for HLM; higher = larger share of this subpopulation than in DMSO controls. The following applies: 10 µM; 24 h; SM minimal medium; subpopulation (auxotrophy): HLM. In outline: as §1
For assay [13] the test system is unchanged. The assay is described as follows: z-score of subpopulation abundance vs DMSO median, subpopulation auxotrophic for HUM; higher = larger share of this subpopulation than in DMSO controls. The settings on record: 10 µM; 24 h; SM minimal medium; subpopulation (auxotrophy): HUM. In outline:
as §1

The test system is the same in assay [14]. The assay is described as follows: z-score of subpopulation abundance vs DMSO median, subpopulation auxotrophic for LUM; higher = larger share of this subpopulation than in DMSO controls. The following applies: 10 µM; 24 h; SM minimal medium; subpopulation (auxotrophy): LUM. Put shortly: as §1
The test system is the same in assay [15]. The assay is described as follows: z-score of subpopulation abundance vs DMSO median, subpopulation auxotrophic for HLUM; higher = larger share of this subpopulation than in DMSO controls. The settings on record: 10 µM; 24 h; SM minimal medium; subpopulation (auxotrophy): HLUM. Put shortly: as §1
For assay [16] the test system is unchanged. The assay is described as follows: z-score of subpopulation abundance vs DMSO median, subpopulation auxotrophic for M; higher = larger share of this subpopulation than in DMSO controls. The settings on record: 10 µM; 24 h; SM minimal medium; subpopulation (auxotrophy): M. Put shortly:
as §1

For assay [17] the test system is unchanged. The assay is described as follows: z-score of subpopulation abundance vs DMSO median, subpopulation auxotrophic for H; higher = larger share of this subpopulation than in DMSO controls. The settings on record: 10 µM; 24 h; SM minimal medium; subpopulation (auxotrophy): H. In outline: as §1

Counter-ions that a name gives are not always drawn. ± gives the standard deviation of the averaged measurements.

Compound `CCCNC(C)C(=O)Nc1ccccc1C` (stereo not given) [Prilocaine hydrochloride] yielded a mean cell size in [1] of 12.28 ± 0.063. The “z-score of prototroph abundance” value in assay [2] is -0.24. For the same compound, the “z-score of subpopulation abundance” value is 0.41 in assay [3]; 0.86 in assay [4]; 1.11 in assay [5]; 0.83 in assay [6]; -0.46 in [7]; 0.08 in assay [8]. The “z-score of subpopulation abundance” value in assay [9] was 0.54; in assay [10] it was 0.03; in assay [11], -0.01; in assay [12] it was -0.05; in [13], -0.27; in assay [14], 0.73. Further, the “z-score of subpopulation abundance” value in [15] was found to be 0.58.

Consider `COC(=O)C1=C(C)NC(C)=C(C(=O)OC2CCCN(Cc3ccccc3)C2)C1c1cccc([N+](=O)[O-])c1` (stereo not given) [Benidipine HCl], for which, in assay [1], the mean cell size is 12.4 ± 0.23. Further, the “z-score of prototroph abundance” value in [2] was -0.13. For the same compound, the “z-score of subpopulation abundance” value in [16] was 0.13; in [3] it was 1.12; in assay [4], -1.06; in [17] it was 0.92; in [6] it was 1.8; in assay [8], -0.01. Further, the “z-score of subpopulation abundance” value in [9] is -0.42; in assay [10], 1.55; in assay [11], 0.26; in assay [13], 0.12; in [15], -0.21.

Turning to `CS(=O)(=O)c1ccc([C@@H](O)[C@@H](CO)NC(=O)C(Cl)Cl)cc1` [Thiamphenicol], the mean cell size in assay [1] turned out to be 12.41 ± 0.061. Moreover, the “z-score of prototroph abundance” value in [2] is 0.25. Besides, the “z-score of subpopulation abundance” value in assay [16] is -0.68; in [3], 0.13; in [4], 0.59; in assay [17], -0.3; in [6], -0.48; in assay [10], -0.52. Further, the “z-score of subpopulation abundance” value was -0.36 in [11] and -0.6 in [14].

Compound `C/C=C1\[C@H]2C=C(C)C[C@]1(N)c1ccc(=O)[nH]c1C2` [(-)-Huperzine A (HupA)] registered a mean cell size in assay [1] of 12.04 ± 0.12. For the same compound, the “z-score of prototroph abundance” value in assay [2] turned out to be 0.12. Also, the “z-score of subpopulation abundance” value was 1.03 in [16]; -0.33 in assay [3]; -1.16 in [17]; -0.7 in [6]; 0.12 in assay [7]; -0.26 in [8]. For the same compound, the “z-score of subpopulation abundance” value is -0.57 in [11], 0.11 in assay [13] and -0.57 in assay [15].

In turn, `C[n+]1ccccc1/C=N/O` [Pralidoxime chloride] displayed a mean cell size in [1] of 11.9 ± 0.062. For the same compound, in [2], the “z-score of prototroph abundance” value was -0.28. For the same compound, the “z-score of subpopulation abundance” value in assay [3] is -0.96; in assay [4] it was 1.25; in assay [17] it was -1.61; in assay [5], 0.11; in [6] it was 0.17; in assay [7], -0.08. In addition, the “z-score of subpopulation abundance” value was 0.45 in assay [8]; 1.18 in [9]; -0.65 in [10]; -0.43 in assay [11]; -0.4 in [12]; 0.39 in [13]. Also, the “z-score of subpopulation abundance” value in assay [14] is 0.34; in assay [15] it was -0.34.

Compound `Cc1ccc(Sc2ccccc2N2CCNCC2)c(C)c1` [Vortioxetine] returned a mean cell size in [1] of 12.18 ± 0.097. For the same compound, the “z-score of prototroph abundance” value in [2] was 0.02. Moreover, the “z-score of subpopulation abundance” value is 0.08 in [16]; -0.12 in [4]; -0.14 in assay [17]; -0.16 in assay [6]; -0.01 in [7]; 0.9 in assay [8]. For the same compound, the “z-score of subpopulation abundance” value in assay [9] was 0.26; in [10], 0.77; in [11], 0.51; in assay [12], 0.2; in assay [14], -0.16; in assay [15], -0.06.

With `C[C@]12CC[C@@H]3c4ccc(O)cc4CC[C@H]3[C@@H]1CCC2=O` [Estrone], the mean cell size in assay [1] is 12.48 ± 0.098. In addition, in [2], the “z-score of prototroph abundance” value came out at 0.49. The “z-score of subpopulation abundance” value in assay [3] was 0.44; in assay [4] it was -0.57; in assay [17], -0.34; in assay [5] it was 0.11; in assay [6], 0.03; in assay [7] it was -0.17. Besides, the “z-score of subpopulation abundance” value in [8] was -0.27; in [9], -0.49; in assay [10] it was -0.05; in assay [11], -0.08; in [12], -0.39; in assay [13], -0.46. For the same compound, the “z-score of subpopulation abundance” value in [14] is -0.12; in assay [15], -0.85.
